{"source": "PubChem BioAssay (NCI)", "note": "Compounds without any hit were thinned out: in the full panel of roughly 83,000, 20% have a hit.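 Percent growth is the endpoint: 0 to 100 indicates growth inhibition (40 means 60% inhibition), 0 means no net growth, and negative values indicate cell death.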 Values without a mark were called inactive. The source made the active and inactive calls. Rule for the calls: active = growth percent below 10; inactive = the rest."}
{"test_system": "RXF 393 renal", "test": "NCI-60 one-dose screen, 48 h (100 = growth as untreated, 0 = no growth, -100 = all killed)", "settings": "10 µM unless noted"}
{"smiles": "O=NN(Cc1cccnc1)C(=O)NC1CCCCC1", "growth": "102%"}
{"smiles": "FC(F)(F)c1cccc(CNC2CCN(CCc3ccccc3)CC2)c1", "growth": "84.1%"}
{"smiles": "COc1ccc(CCN2C(=O)/C(=C/c3ccc(C4Oc5ccccc5C5CC(c6cccc(OC)c6)=NN54)cc3)SC2=S)cc1", "note": "(stereo not drawn)", "growth": "107%"}
{"smiles": "COc1cc(-c2c3c(cn2S(=O)(=O)c2ccccc2)-c2nc(N)sc2CC3)cc(OC)c1OC", "growth": "2.6% (active)"}
{"smiles": "CCC1=C[C@@H]2CN(C1)Cc1c([nH]c3ccccc13)[C@@](C(=O)OC)(c1cc3c(cc1OC)N(C)[C@H]1[C@@](O)(C(=O)OC)[C@H](OC(C)=O)[C@]4(CC)[C@@H]5C[C@@H]5CN5CC[C@]31[C@@H]54)C2", "growth": "29.5%"}
{"smiles": "O=C(O)CCCN1C(=O)C2C3CCC(C3)C2C1=O", "note": "(stereo not drawn)", "growth": "83.8%"}
{"smiles": "CCOC(=O)CSc1c(-c2ccccc2)c2cc(Cl)ccc2[nH]c1=O", "growth": "103%"}
{"smiles": "COc1ccc(C2C3=C(COC3=O)N(CCO)c3cc4c(cc32)CCC4)cc1", "note": "(stereo not drawn)", "growth": "30.5%"}
{"smiles": "Cc1c(C(=O)OCCO)cc(-c2ccc(Cl)cc2)n1-c1ccc(Cl)cc1Cl", "growth": "62.8%"}
{"smiles": "NC1C(N)C(N)C1N", "note": "(stereo not drawn)", "growth": "125%"}
{"smiles": "Oc1[nH]c2ccccc2c1N=Nc1nnc2n1N=C(c1ccccc1)CS2", "growth": "82.4%"}
{"smiles": "O=NN(C(=O)NC1CCC(C(=O)O)CC1)C1CCC(C(=O)O)CC1", "note": "(stereo not drawn)", "growth": "106%"}
{"smiles": "Nc1ccc(-c2nn3c(CCC(=O)c4nc5ncccc5[nH]4)nnc3s2)c(O)c1", "growth": "84.9%"}
{"smiles": "CCOc1ccc2c(c1)CN(Cc1ccc(Cl)cc1)CO2", "growth": "-3.87% (active)"}
{"smiles": "CCN(CC)CCCNc1ccnc2cc3ccccc3cc12", "growth": "35.7%"}
{"smiles": "Cc1ccc2cccc(Oc3ccc(Nc4ncnc5onc(-c6ccccc6)c45)cc3)c2n1", "growth": "82.8%"}
{"smiles": "CCCc1c(C)c2sc(=O)[nH]c2[nH]c1=O", "growth": "107%"}
{"smiles": "CC(C)[C@H](NC(=O)Cn1cc(C(=O)O)nn1)C(=O)O", "growth": "112%"}
{"smiles": "CC1CCCCN1CCCNC(=O)c1ccc2c(c1)sc1nc(-c3ccc(F)cc3)cn12", "note": "(stereo not drawn)", "growth": "91.7%"}
{"smiles": "CN(C)c1ccc(/C=C/c2ccnc3c(O)cccc23)cc1", "growth": "36.1%"}
{"smiles": "NC(=O)CSc1nc(-c2ccc(F)cc2)cc(-c2ccco2)n1", "growth": "118%"}
{"smiles": "Clc1ccc(COc2ccc(Nc3ncnc4onc(-c5ccccc5)c34)cc2)cc1", "growth": "95.5%"}
{"smiles": "O=S1(=O)N(Cc2ccccc2)[C@@H](Cc2ccccc2)C2O[C@H]2[C@H](Cc2ccccc2)N1Cc1ccccc1", "note": "(stereo partly drawn)", "growth": "45.2%"}
{"smiles": "COc1cc(/C=C2\\CN(C)C/C(=C\\c3cc(CN4CCCC4)c(O)c(OC)c3)C2=O)cc(CN2CCCC2)c1O", "growth": "68.9%"}
{"smiles": "COc1cc(/C=C2\\CN(S(=O)(=O)c3ccccc3)C/C(=C\\c3cc(CN4CCCC4)c(O)c(OC)c3)C2=O)cc(CN2CCCC2)c1O", "growth": "-65.4% (active)"}
{"smiles": "COc1ccc(-c2nc(N3CCN(C(=O)C4CCCCC4)CC3)c3c4c(sc3n2)CCCC4)cc1", "growth": "-59.3% (active)"}
{"smiles": "Nc1cccc(Nc2cc(S(=O)(=O)O)c(N)c3c2C(=O)c2ccccc2C3=O)c1", "growth": "119%"}
{"smiles": "CCCCNc1nc(NC(C)(C)C)nc(NC(C)(C)C)n1", "growth": "-7.69% (active)"}
{"smiles": "COc1ccc(OC)c(NC(=O)/C(C#N)=C/c2ccco2)c1", "growth": "113%"}
{"smiles": "O=c1oc2ccc(Br)cc2c(=O)n1-c1ccc(Cl)cc1F", "growth": "4.25% (active)"}
{"smiles": "COc1ccc(C2=NN(/C=C3\\SC(=O)NC3=Nc3ccc(F)cc3)C(c3ccc(F)cc3)C2)cc1", "note": "(stereo not drawn)", "growth": "96%"}
{"smiles": "Nc1no[n+]([O-])c1-c1nnc2c(n1)-c1ccccc1C2=O", "growth": "91.2%"}
{"smiles": "C=CCN1C(=O)/C(=c2\\sc3n(c2=O)NC2C(N=3)N(CC)C(=O)N2CC)c2ccccc21", "note": "(stereo not drawn)", "growth": "13.7%"}
{"smiles": "O=C1/C(=C/c2ccc(O)cc2)COc2ccc(O)cc21", "growth": "125%"}
{"smiles": "COc1cc(/C=C/C(=O)c2c(C)nc3ccccc3c2/C=C/c2ccccc2)cc(OC)c1OC", "growth": "-17.2% (active)"}
{"smiles": "O=c1oc2ccc(F)cc2c(=O)n1-c1ccc(Cl)cc1F", "growth": "-2.79% (active)"}
{"smiles": "CC1(C)CC2(C)OC2C2(C1)N=NC(=Nc1ccccc1)O2", "note": "(stereo not drawn)", "growth": "-1.33% (active)"}
{"smiles": "CCN1C(=O)N(CC)C2Nn3c(s/c(=C4\\C(=O)N(C(C)C)c5ccccc54)c3=O)=NC21", "note": "(stereo not drawn)", "growth": "44.5%"}
{"smiles": "O=c1c(-c2nc3ccccc3[nH]2)cc2ccccc2n1Cc1cn(Cc2ccc(F)cc2)nn1", "growth": "-25.5% (active)"}
{"test_system": "SF-268 CNS", "test": "NCI-60 one-dose screen, 48 h (100 = growth as untreated, 0 = no growth, -100 = all killed)", "settings": "10 µM unless noted"}
{"smiles": "O=NN(Cc1cccnc1)C(=O)NC1CCCCC1", "growth": "106%"}
{"smiles": "FC(F)(F)c1cccc(CNC2CCN(CCc3ccccc3)CC2)c1", "growth": "74.7%"}
{"smiles": "COc1ccc(CCN2C(=O)/C(=C/c3ccc(C4Oc5ccccc5C5CC(c6cccc(OC)c6)=NN54)cc3)SC2=S)cc1", "note": "(stereo not drawn)", "growth": "94.4%"}
{"smiles": "COc1cc(-c2c3c(cn2S(=O)(=O)c2ccccc2)-c2nc(N)sc2CC3)cc(OC)c1OC", "growth": "40.7%"}
{"smiles": "CCC1=C[C@@H]2CN(C1)Cc1c([nH]c3ccccc13)[C@@](C(=O)OC)(c1cc3c(cc1OC)N(C)[C@H]1[C@@](O)(C(=O)OC)[C@H](OC(C)=O)[C@]4(CC)[C@@H]5C[C@@H]5CN5CC[C@]31[C@@H]54)C2", "growth": "8.9% (active)"}
{"smiles": "O=C(O)CCCN1C(=O)C2C3CCC(C3)C2C1=O", "note": "(stereo not drawn)", "growth": "107%"}
{"smiles": "CCOC(=O)CSc1c(-c2ccccc2)c2cc(Cl)ccc2[nH]c1=O", "growth": "102%"}
{"smiles": "COc1ccc(C2C3=C(COC3=O)N(CCO)c3cc4c(cc32)CCC4)cc1", "note": "(stereo not drawn)", "growth": "74.5%"}
{"smiles": "Cc1c(C(=O)OCCO)cc(-c2ccc(Cl)cc2)n1-c1ccc(Cl)cc1Cl", "growth": "70.4%"}
{"smiles": "NC1C(N)C(N)C1N", "note": "(stereo not drawn)", "growth": "109%"}
{"smiles": "Oc1[nH]c2ccccc2c1N=Nc1nnc2n1N=C(c1ccccc1)CS2", "growth": "69.1%"}
{"smiles": "O=NN(C(=O)NC1CCC(C(=O)O)CC1)C1CCC(C(=O)O)CC1", "note": "(stereo not drawn)", "growth": "107%"}
{"smiles": "Nc1ccc(-c2nn3c(CCC(=O)c4nc5ncccc5[nH]4)nnc3s2)c(O)c1", "growth": "73.5%"}
{"smiles": "CCOc1ccc2c(c1)CN(Cc1ccc(Cl)cc1)CO2", "growth": "24.9%"}
{"smiles": "CCN(CC)CCCNc1ccnc2cc3ccccc3cc12", "growth": "60.2%"}
{"smiles": "Cc1ccc2cccc(Oc3ccc(Nc4ncnc5onc(-c6ccccc6)c45)cc3)c2n1", "growth": "91.4%"}
{"smiles": "CCCc1c(C)c2sc(=O)[nH]c2[nH]c1=O", "growth": "99.6%"}
{"smiles": "CC(C)[C@H](NC(=O)Cn1cc(C(=O)O)nn1)C(=O)O", "growth": "115%"}
{"smiles": "CC1CCCCN1CCCNC(=O)c1ccc2c(c1)sc1nc(-c3ccc(F)cc3)cn12", "note": "(stereo not drawn)", "growth": "92.8%"}
{"smiles": "CN(C)c1ccc(/C=C/c2ccnc3c(O)cccc23)cc1", "growth": "12.5%"}
{"smiles": "NC(=O)CSc1nc(-c2ccc(F)cc2)cc(-c2ccco2)n1", "growth": "104%"}
{"smiles": "Clc1ccc(COc2ccc(Nc3ncnc4onc(-c5ccccc5)c34)cc2)cc1", "growth": "89.2%"}
{"smiles": "O=S1(=O)N(Cc2ccccc2)[C@@H](Cc2ccccc2)C2O[C@H]2[C@H](Cc2ccccc2)N1Cc1ccccc1", "note": "(stereo partly drawn)", "growth": "57.8%"}
{"smiles": "COc1cc(/C=C2\\CN(C)C/C(=C\\c3cc(CN4CCCC4)c(O)c(OC)c3)C2=O)cc(CN2CCCC2)c1O", "growth": "61.3%"}
{"smiles": "COc1cc(/C=C2\\CN(S(=O)(=O)c3ccccc3)C/C(=C\\c3cc(CN4CCCC4)c(O)c(OC)c3)C2=O)cc(CN2CCCC2)c1O", "growth": "12.9%"}
{"smiles": "COc1ccc(-c2nc(N3CCN(C(=O)C4CCCCC4)CC3)c3c4c(sc3n2)CCCC4)cc1", "growth": "20.3%"}
{"smiles": "Nc1cccc(Nc2cc(S(=O)(=O)O)c(N)c3c2C(=O)c2ccccc2C3=O)c1", "growth": "101%"}
{"smiles": "CCCCNc1nc(NC(C)(C)C)nc(NC(C)(C)C)n1", "growth": "91.7%"}
{"smiles": "COc1ccc(OC)c(NC(=O)/C(C#N)=C/c2ccco2)c1", "growth": "105%"}
{"smiles": "O=c1oc2ccc(Br)cc2c(=O)n1-c1ccc(Cl)cc1F", "growth": "8.43% (active)"}
{"smiles": "COc1ccc(C2=NN(/C=C3\\SC(=O)NC3=Nc3ccc(F)cc3)C(c3ccc(F)cc3)C2)cc1", "note": "(stereo not drawn)", "growth": "97.9%"}
{"smiles": "Nc1no[n+]([O-])c1-c1nnc2c(n1)-c1ccccc1C2=O", "growth": "76.5%"}
{"smiles": "C=CCN1C(=O)/C(=c2\\sc3n(c2=O)NC2C(N=3)N(CC)C(=O)N2CC)c2ccccc21", "note": "(stereo not drawn)", "growth": "59.7%"}
{"smiles": "O=C1/C(=C/c2ccc(O)cc2)COc2ccc(O)cc21", "growth": "101%"}
{"smiles": "COc1cc(/C=C/C(=O)c2c(C)nc3ccccc3c2/C=C/c2ccccc2)cc(OC)c1OC", "growth": "25.9%"}
{"smiles": "O=c1oc2ccc(F)cc2c(=O)n1-c1ccc(Cl)cc1F", "growth": "12.7%"}
{"smiles": "CC1(C)CC2(C)OC2C2(C1)N=NC(=Nc1ccccc1)O2", "note": "(stereo not drawn)", "growth": "83.3%"}
{"smiles": "CCN1C(=O)N(CC)C2Nn3c(s/c(=C4\\C(=O)N(C(C)C)c5ccccc54)c3=O)=NC21", "note": "(stereo not drawn)", "growth": "51.8%"}
{"smiles": "O=c1c(-c2nc3ccccc3[nH]2)cc2ccccc2n1Cc1cn(Cc2ccc(F)cc2)nn1", "growth": "29.4%"}
